Reference: the supplement of paper PMC11732987, “Enantioselective OTUD7B fragment discovery through chemoproteomics screening and high-throughput optimisation” (Communications Chemistry, 2025)

Tests used:
Assay in all cases: log2 ratio of Biotin-Ahx-Ub-VS probe labelling (fragment/DMSO); higher = less target engagement (more negative = stronger competition), active = hit call of the paper (q ≤ 0.05, log2 ratio ≤ -1)
Conditions in all cases: compound concentration: 200 uM; treatment time: 3 h
USP34 = USP34 (UniProt Q70CQ2)
Sequence of USP34 (Q70CQ2 whole entry, the tested form may be a part): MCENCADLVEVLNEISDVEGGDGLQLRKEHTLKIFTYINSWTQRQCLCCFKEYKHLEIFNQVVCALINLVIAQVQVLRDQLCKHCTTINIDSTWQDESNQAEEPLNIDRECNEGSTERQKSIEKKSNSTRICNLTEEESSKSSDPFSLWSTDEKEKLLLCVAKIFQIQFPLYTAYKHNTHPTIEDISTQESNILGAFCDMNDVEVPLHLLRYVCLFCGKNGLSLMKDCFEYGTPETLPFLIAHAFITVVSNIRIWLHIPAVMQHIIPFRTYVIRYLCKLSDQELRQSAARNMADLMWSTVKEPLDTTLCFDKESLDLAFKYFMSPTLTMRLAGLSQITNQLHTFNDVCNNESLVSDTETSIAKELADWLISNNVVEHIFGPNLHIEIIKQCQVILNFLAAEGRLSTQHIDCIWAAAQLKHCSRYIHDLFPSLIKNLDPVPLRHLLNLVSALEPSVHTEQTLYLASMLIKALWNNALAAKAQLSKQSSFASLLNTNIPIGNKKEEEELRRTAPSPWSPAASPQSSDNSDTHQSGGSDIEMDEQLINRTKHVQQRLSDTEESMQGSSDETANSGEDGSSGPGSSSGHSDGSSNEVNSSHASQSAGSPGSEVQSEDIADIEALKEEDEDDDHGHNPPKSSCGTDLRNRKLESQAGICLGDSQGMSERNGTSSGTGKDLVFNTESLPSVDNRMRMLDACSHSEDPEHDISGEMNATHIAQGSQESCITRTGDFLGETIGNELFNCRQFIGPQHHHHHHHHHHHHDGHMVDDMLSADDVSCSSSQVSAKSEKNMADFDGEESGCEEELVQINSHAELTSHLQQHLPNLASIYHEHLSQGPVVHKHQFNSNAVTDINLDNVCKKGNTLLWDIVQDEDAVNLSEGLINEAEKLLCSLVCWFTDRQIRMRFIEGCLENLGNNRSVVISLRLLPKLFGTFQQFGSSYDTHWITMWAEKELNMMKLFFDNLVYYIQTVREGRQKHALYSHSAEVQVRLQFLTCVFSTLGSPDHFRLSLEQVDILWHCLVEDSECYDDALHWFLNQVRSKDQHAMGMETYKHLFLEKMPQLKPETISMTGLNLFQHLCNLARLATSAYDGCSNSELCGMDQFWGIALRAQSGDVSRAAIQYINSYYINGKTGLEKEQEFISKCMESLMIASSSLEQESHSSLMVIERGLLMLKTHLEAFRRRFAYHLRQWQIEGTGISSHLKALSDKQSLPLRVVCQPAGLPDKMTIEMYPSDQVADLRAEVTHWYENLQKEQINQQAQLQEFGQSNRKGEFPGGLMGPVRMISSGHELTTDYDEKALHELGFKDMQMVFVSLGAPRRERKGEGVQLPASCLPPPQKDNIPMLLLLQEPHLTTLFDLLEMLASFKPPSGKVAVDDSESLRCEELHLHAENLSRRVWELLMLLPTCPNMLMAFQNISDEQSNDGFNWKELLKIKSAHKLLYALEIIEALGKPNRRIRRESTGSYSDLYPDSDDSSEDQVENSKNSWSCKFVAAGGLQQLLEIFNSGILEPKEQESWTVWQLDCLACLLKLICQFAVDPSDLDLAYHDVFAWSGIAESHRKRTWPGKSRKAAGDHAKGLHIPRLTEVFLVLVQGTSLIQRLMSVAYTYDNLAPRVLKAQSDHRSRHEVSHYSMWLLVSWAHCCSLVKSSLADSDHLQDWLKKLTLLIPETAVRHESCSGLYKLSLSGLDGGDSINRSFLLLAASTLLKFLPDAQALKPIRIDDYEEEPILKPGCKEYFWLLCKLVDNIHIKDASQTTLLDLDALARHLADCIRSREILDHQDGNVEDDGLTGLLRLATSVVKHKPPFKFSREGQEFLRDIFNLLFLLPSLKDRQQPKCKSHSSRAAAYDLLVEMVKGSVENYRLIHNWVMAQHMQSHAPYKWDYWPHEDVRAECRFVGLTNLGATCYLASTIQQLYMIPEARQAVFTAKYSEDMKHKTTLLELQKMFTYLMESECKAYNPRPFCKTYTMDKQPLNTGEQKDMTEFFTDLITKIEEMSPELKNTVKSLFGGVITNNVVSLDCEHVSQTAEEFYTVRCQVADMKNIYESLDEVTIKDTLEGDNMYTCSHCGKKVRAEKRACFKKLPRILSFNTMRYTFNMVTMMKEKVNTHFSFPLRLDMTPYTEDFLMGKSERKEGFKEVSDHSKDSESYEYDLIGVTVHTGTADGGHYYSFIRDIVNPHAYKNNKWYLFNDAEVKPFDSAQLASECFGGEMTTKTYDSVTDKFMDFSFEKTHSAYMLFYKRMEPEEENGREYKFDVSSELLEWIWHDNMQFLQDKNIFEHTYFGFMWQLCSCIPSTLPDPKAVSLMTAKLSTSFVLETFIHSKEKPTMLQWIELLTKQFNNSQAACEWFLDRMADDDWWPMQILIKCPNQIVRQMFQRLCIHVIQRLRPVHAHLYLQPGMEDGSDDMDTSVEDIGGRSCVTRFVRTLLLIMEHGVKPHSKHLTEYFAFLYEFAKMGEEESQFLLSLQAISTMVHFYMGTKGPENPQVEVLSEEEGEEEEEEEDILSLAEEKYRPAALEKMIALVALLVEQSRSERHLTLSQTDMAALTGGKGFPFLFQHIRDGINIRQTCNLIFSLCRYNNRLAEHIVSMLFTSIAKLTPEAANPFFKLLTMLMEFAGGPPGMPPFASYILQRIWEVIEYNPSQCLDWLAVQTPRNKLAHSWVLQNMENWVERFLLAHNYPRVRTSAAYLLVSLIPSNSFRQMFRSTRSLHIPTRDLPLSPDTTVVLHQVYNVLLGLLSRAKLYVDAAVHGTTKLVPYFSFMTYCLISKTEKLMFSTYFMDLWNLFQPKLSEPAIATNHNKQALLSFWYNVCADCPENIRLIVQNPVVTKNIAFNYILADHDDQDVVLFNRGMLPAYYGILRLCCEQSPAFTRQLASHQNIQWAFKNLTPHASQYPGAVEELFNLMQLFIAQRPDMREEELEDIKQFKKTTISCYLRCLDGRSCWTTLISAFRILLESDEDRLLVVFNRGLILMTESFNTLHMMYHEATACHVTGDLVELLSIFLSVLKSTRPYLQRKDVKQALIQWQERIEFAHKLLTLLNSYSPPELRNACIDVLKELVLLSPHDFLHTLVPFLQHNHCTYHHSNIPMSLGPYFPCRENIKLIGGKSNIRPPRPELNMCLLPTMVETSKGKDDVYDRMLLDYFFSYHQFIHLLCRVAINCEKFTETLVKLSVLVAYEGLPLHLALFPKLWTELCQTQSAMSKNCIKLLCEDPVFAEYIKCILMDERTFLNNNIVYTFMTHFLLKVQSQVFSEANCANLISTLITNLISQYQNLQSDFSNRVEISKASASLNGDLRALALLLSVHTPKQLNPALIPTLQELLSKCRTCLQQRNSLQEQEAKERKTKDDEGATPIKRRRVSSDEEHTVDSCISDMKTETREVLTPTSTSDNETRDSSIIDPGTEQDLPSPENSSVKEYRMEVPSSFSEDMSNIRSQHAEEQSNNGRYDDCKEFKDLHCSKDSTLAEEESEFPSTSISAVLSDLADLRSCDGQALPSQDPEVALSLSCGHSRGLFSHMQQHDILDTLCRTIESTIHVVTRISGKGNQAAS
Procedure, shortened: (§1)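 HEK293T lysate (495 µg per sample, in Tris/CHAPS/IGEPAL buffer with protease inhibitors) was exposed in triplicate for 3 h to fragment at 200 µM or to vehicle, then to Biotin-Ahx-Ub-VS at 0.5 µM final for 1 h. Labelled DUBs were enriched on NeutrAvidin, digested with LysC and trypsin, and analysed by diaPASEF LC-MS/MS. Spectronaut label-free quantities were normalised to the global median, and values are average log2 ratios of fragment over vehicle from an unpaired t-test. Only proteins with ≥2 unique peptides were used.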

USP36 = molecular target: T1, USP36 (UniProt Q9P275)
T1 sequence (whole entry): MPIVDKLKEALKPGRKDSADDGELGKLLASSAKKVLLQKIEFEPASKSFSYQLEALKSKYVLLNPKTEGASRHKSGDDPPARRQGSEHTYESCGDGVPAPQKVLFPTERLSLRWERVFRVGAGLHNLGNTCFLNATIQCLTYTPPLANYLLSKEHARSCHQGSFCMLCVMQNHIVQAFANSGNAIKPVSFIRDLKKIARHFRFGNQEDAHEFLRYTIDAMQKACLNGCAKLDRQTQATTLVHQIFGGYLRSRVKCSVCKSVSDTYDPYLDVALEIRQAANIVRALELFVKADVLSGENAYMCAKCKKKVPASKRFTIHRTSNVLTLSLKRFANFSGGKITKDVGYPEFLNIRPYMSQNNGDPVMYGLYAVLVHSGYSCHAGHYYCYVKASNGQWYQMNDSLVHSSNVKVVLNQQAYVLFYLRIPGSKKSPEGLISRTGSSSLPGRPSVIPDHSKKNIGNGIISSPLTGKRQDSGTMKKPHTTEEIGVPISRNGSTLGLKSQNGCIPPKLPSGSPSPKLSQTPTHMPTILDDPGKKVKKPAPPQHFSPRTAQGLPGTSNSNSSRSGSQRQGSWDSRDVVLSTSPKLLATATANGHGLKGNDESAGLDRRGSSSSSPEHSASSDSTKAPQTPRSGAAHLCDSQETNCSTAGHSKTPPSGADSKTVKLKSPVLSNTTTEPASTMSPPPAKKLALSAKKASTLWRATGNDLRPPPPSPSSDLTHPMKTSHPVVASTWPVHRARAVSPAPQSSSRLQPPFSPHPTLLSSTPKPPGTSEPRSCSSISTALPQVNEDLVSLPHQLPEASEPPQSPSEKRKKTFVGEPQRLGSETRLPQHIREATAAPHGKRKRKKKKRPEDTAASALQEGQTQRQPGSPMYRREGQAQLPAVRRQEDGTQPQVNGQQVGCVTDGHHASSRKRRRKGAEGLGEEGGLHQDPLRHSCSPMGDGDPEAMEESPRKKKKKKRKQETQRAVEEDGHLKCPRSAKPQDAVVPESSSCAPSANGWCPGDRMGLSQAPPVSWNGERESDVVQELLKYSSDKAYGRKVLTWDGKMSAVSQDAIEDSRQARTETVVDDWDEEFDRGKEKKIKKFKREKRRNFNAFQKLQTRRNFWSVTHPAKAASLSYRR
Procedure, shortened: as §1

USP38 = molecular target: T2, USP38 (UniProt Q8NB14)
T2 sequence (whole entry): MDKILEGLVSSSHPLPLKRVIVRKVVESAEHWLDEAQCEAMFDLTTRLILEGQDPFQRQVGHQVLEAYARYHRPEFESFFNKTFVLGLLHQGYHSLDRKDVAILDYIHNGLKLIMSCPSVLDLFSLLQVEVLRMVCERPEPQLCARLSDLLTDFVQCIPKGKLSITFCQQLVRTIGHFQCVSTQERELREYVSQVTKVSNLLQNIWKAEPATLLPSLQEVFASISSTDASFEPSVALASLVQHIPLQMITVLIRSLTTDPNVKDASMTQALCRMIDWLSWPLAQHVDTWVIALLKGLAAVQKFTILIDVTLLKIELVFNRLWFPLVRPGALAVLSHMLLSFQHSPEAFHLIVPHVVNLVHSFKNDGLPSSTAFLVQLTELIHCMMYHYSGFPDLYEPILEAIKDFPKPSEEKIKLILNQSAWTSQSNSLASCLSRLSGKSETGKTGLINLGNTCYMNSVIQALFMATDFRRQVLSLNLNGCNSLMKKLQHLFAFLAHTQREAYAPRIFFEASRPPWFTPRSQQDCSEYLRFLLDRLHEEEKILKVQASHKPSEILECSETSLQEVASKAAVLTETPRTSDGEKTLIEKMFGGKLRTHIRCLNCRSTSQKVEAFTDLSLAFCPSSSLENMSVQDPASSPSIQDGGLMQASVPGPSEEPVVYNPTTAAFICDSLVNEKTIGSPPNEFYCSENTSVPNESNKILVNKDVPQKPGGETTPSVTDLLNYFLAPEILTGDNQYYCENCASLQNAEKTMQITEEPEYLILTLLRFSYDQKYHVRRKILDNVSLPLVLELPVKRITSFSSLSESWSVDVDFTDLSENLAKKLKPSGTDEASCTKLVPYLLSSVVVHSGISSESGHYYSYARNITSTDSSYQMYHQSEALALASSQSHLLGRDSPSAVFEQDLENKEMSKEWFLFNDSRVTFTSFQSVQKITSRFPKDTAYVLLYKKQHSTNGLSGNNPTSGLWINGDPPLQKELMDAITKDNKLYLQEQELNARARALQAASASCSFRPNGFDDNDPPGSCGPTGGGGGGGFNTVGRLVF
Procedure, shortened: as §1

USP39 = molecular target: T3, USP39 (UniProt Q53GS9)
T3 sequence (whole entry): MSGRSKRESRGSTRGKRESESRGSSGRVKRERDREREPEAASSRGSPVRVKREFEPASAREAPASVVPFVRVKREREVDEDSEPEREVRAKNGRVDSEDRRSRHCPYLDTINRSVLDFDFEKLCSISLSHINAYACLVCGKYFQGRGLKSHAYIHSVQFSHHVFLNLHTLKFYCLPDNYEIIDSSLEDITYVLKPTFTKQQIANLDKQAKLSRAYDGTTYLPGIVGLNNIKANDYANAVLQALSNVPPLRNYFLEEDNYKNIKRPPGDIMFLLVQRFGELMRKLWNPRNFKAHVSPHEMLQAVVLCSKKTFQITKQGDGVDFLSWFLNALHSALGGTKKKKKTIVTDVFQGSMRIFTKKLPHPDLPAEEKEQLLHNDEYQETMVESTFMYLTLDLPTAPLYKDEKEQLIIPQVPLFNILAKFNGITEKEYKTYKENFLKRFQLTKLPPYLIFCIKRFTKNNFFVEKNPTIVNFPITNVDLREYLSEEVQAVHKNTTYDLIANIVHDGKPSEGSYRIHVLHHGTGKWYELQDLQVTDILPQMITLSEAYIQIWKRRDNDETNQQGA
Procedure, shortened: as §1

USP4 = molecular target: T4, USP4 (UniProt Q13107)
T4 sequence (whole entry): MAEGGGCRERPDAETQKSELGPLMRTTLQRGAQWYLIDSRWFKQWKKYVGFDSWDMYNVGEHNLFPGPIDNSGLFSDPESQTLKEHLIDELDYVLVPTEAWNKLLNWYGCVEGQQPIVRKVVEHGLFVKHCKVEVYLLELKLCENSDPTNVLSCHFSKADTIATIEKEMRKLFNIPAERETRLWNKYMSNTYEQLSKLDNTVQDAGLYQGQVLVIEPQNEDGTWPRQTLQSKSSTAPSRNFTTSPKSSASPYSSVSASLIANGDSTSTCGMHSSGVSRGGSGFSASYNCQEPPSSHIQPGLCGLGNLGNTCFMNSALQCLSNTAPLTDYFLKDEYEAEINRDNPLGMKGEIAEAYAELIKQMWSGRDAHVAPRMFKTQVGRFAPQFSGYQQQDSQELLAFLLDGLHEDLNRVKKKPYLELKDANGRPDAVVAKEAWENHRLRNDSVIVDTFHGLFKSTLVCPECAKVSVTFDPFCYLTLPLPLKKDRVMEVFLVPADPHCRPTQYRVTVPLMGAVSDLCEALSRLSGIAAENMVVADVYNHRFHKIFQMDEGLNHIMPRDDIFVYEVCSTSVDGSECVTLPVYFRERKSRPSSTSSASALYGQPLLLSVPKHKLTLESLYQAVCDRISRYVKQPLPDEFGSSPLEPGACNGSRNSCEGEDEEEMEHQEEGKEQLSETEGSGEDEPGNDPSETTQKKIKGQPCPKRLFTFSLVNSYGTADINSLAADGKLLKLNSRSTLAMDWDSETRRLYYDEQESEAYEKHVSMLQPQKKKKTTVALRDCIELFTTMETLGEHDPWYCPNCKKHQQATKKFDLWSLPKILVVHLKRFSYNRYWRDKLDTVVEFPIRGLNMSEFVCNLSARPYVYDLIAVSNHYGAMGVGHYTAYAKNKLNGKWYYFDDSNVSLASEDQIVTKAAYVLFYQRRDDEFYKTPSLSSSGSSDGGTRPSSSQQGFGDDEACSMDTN
Procedure, shortened: as §1

Measured: log2 ratio of Biotin-Ahx-Ub-VS probe labelling

Cc1ccc(C(=O)NCCNC(=O)CCl)cc1
inactive: USP34 -0.0636 | USP36 0.0541 | USP38 -0.00607 | USP39 -0.0936 | USP4 -0.258
